Hits are enriched below; roughly 2.3% of the tested compounds scored in any of these assays.
DENV2 CPE rescue: inhibitors of DENV2 cytopathic effect, primary screen, cell-based, plate reader, single concentration; DENV2-infected cells, cytopathic effect rescue; CPE inhibition, % at 9.99 µM; 1.7% of 350,000 active; in the data active means CPE inhibition above about 20%, passing the limit was not always enough; inconclusive means no clear call, values can overlap the other calls; tested in BHK-21 cells;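 further: 0% = median of neutral control wells and 100% = median of positive control wells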
Rtt109 Vps75: inhibitors of C. albicans Rtt109/Vps75 HAT, primary screen, biochemical, ThioGlo CoA-SH fluorescence, plate reader; purified Rtt109/Vps75, 4 h; inhibition, % at 34.9 µM; 0.16% of 330,000 active; AID 540336, 2011;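 active means inhibition of at least 50% in every replicate; inconclusive means best replicate reaches 50% inhibition but some replicates fall short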
PDI turbidity: inhibitors of human PDI, primary screen, biochemical, turbidity, single point, plate reader; PDI insulin aggregation turbidity, A650, 90 min; AID 588391, 2011; 0.052% of 350,000 active; inhibition, % at 10 µM; Protein disulfide-isomerase (Homo sapiens), P07237;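 active means mean inhibition across replicates of 30% or more, whatever share of single replicates reach that level; inconclusive means mean inhibition below 30% while every single replicate reaches 30%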
SIRT5 inh: SIRT5 desuccinylase inhibitors, primary screen, biochemical, fluorescence imaging, single point, set 5 | NAD-dependent protein deacylase sirtuin-5, mitochondrial (Homo sapiens), Q9NXA8 | Purified SirT5, succinyl-peptide AMC, trypsin-coupled fluorescence | inhibition, % at 15 µM | 1.1% of 330,000 active | AID 652115, 2013; in the data active means inhibition above about 15%; inconclusive means no clear call, values can overlap the other calls
Target sequence (Q9NXA8 whole entry, looked up): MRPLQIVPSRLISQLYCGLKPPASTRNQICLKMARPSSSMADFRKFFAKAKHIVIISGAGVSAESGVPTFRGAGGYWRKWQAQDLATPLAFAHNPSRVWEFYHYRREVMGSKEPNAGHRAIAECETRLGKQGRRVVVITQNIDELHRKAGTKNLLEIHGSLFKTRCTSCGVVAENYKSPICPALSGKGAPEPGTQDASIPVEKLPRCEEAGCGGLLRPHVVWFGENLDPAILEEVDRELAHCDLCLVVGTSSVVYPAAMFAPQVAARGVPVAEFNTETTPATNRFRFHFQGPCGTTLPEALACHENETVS
ERp5 inh: inhibitors of ERp5-driven insulin aggregation, primary screen, biochemical, turbidity, absorbance 650 nm, single point | Protein disulfide-isomerase A6 (Homo sapiens), Q15084 | 0.05% of 350,000 active | inhibition, % at 9.99 µM | 90 min | AID 651711, 2012;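 active means mean replicate inhibition above about 25%, with every replicate also reaching it, limit read from the data, passing the limit was not always enough; inconclusive means only one of those two criteria met; inactive means neither criterion met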
* hit, by the source's call; ! = not confirmed by another sample.

COc1cc(CCCN2C(=O)C(=O)NC[C@@H]2Cc2ccc(O)cc2)cc(OC)c1OC was read as DENV2 CPE rescue 0.7, Rtt109 Vps75 -6.1, PDI turbidity 9.4, SIRT5 inh -1.7 and ERp5 inh -4.0.
For Cc1ccc(S(=O)(=O)N(C)C[C@@H]2OCCCC[C@H](C)Oc3ccc(NC(=O)Nc4ccc(C(F)(F)F)cc4)cc3C(=O)N([C@H](C)CO)C[C@@H]2C)cc1 the results were DENV2 CPE rescue 23.0*, SIRT5 inh 5.0 and ERp5 inh 3.5.
Screening C[C@@H]1CCCCO[C@@H](CN(C)Cc2ccc3c(c2)OCO3)[C@H](C)CN([C@H](C)CO)C(=O)c2cc(NS(=O)(=O)c3cccs3)ccc2O1 returned DENV2 CPE rescue 38.2*.
C[C@@H]1CN([C@@H](C)CO)C(=O)c2cccc(NC(=O)C3CCOCC3)c2O[C@@H]1CN(C)Cc1ccc2c(c1)OCO2 was read as DENV2 CPE rescue -3.7 and ERp5 inh 7.3.
C[C@@H]1CN([C@H](C)CO)S(=O)(=O)c2ccc(Br)cc2O[C@@H]1CN(C)C(=O)CN1CCOCC1 was read as DENV2 CPE rescue 55.4*!, PDI turbidity 0.4, SIRT5 inh -5.9 and ERp5 inh 3.2.
For Cc1cccc(CN2C[C@]34C=C[C@@H](C[C@@H]3S2(=O)=O)O4)c1 the results were DENV2 CPE rescue 48.1*, Rtt109 Vps75 -5.7, PDI turbidity -5.5 and ERp5 inh -2.4.
CCC(=O)N1C[C@H](C)[C@@H](OC)CN(C)C(=O)c2cc(NC(=O)NC3CCCC3)ccc2OC[C@H]1C was read as DENV2 CPE rescue 43.1* and ERp5 inh 0.3.
Cc1cccc(C)c1NC(=O)N1CCCCCCC1 was read as DENV2 CPE rescue 5.5, PDI turbidity 3.6, SIRT5 inh 28.4* and ERp5 inh 0.8.
C[C@@H]1CN([C@H](C)CO)C(=O)c2cccc(NS(=O)(=O)c3ccc(Cl)cc3)c2O[C@H]1CN(C)Cc1ccccc1 was read as DENV2 CPE rescue 25.0*, SIRT5 inh -2.5 and ERp5 inh 8.4.
C[C@@H]1CN([C@@H](C)CO)C(=O)c2cc(-c3cccc(C#N)c3)cnc2O[C@@H]1CN(C)Cc1ccc(F)cc1 was read as DENV2 CPE rescue -1.7, SIRT5 inh -4.3 and ERp5 inh -8.6.
`O=C(c1ccc(OC(F)(F)F)cc1)c1ncc[nH]1` gave Rtt109 Vps75 8.4, PDI turbidity -11.1 and ERp5 inh 0.1.
For Cc1ccc(S(=O)(=O)N[C@H]2CC[C@H](CCNC(=O)C3CCOCC3)O[C@@H]2CO)cc1 the results were DENV2 CPE rescue 25.2*, SIRT5 inh -1.2 and ERp5 inh -5.4.
CC(C)(C)C1CCC(=NNc2nc3ccccc3[nH]2)CC1 (stereo not given) was read as DENV2 CPE rescue inconclusive, Rtt109 Vps75 19.0, PDI turbidity 1.3, SIRT5 inh 19.0* and ERp5 inh -2.3.
For COc1cccc(-c2cnc3c(NC(C)=O)cc(-c4ccncc4)cn23)c1 the results were DENV2 CPE rescue -9.4, PDI turbidity -6.3, SIRT5 inh -0.2 and ERp5 inh -3.5.
`CCC(=O)N1[C@H](CO)[C@H](c2ccc(-c3ccc(F)cc3)cc2)C12CN(C(C)=O)C2` gave DENV2 CPE rescue 17.6, SIRT5 inh 2.7 and ERp5 inh 2.6.
For CN1CCN(C(=O)/C(=C/c2ccc([N+](=O)[O-])cc2)NC(=O)c2ccccc2)CC1 the results were DENV2 CPE rescue 7.9, Rtt109 Vps75 -13.5, PDI turbidity 11.7, SIRT5 inh 0.9 and ERp5 inh -2.0.
O=C(c1ccccc1)N1C[C@H]2[C@@H](c3ccccc31)[C@@H](CO)N2C(=O)c1ccccn1 was read as DENV2 CPE rescue 1.8, SIRT5 inh 7.8 and ERp5 inh 1.3.
COc1ccc(S(=O)(=O)Nc2ccc3c(c2)C(=O)N([C@H](C)CO)C[C@H](C)[C@H](CN(C)S(=O)(=O)c2ccc(F)cc2)OCCCC[C@@H](C)O3)cc1 was read as DENV2 CPE rescue -5.1, SIRT5 inh 9.3 and ERp5 inh -2.3.
Screening CCOc1ccc(-n2c(=S)sc3c(=O)n(-c4ccc(F)cc4)c(SCC(=O)O)nc32)cc1 returned DENV2 CPE rescue -7.7, Rtt109 Vps75 -3.8, PDI turbidity -4.5, SIRT5 inh 29.3* and ERp5 inh 4.4.
Screening COc1cc(F)cc(C2=CC(=O)C[C@H](c3ccc(F)cc3)C2)c1 returned DENV2 CPE rescue 25.9*, Rtt109 Vps75 -3.2, PDI turbidity -6.2 and ERp5 inh 7.9.
Screening CO[C@@H]1CN(C)C(=O)c2ccc(NC(=O)c3nc4ccccc4s3)cc2OC[C@@H](C)N(Cc2cccnc2)C[C@H]1C returned SIRT5 inh 102.5* and ERp5 inh 57.0.
`COCC(=O)Nc1ccc2c(c1)[C@H]1C[C@H](CC(=O)NCc3ccncc3)O[C@H](CO)[C@H]1O2` gave DENV2 CPE rescue -5.7, SIRT5 inh 0.3 and ERp5 inh -11.7.
CCOc1ccc(C(=O)Nc2cc(NC(=O)c3ccc(OCC)c(Cl)c3)cc(C(=O)O)c2)cc1Cl was read as DENV2 CPE rescue 2.4, Rtt109 Vps75 11.0, PDI turbidity -0.5, SIRT5 inh 15.3* and ERp5 inh 5.4.
Screening C[C@H](CO)N1C[C@H](C)[C@H](CN(C)C(=O)Cc2ccccc2)OCCCC[C@H](C)Oc2ccc(NC(=O)CCC(F)(F)F)cc2C1=O returned DENV2 CPE rescue -0.6.
For N#C[C@@H]1[C@@H](c2ccc(-c3cccc(F)c3)cc2)[C@H](CO)N1c1nc(-c2ccccc2)cs1 the results were DENV2 CPE rescue 90.5*, SIRT5 inh 7.3 and ERp5 inh -2.0.
Screening CCC(=O)Nc1ccc2c(c1)C(=O)N(C)C[C@H](OC)[C@H](C)CN(CC1CC1)[C@H](C)CO2 returned DENV2 CPE rescue 3.1, SIRT5 inh 1.5 and ERp5 inh 1.4.
Screening CC1CCCC(NC(=O)COC(=O)c2ccccc2Sc2ccccc2C#N)C1C (stereo not given) returned DENV2 CPE rescue 56.9*, Rtt109 Vps75 -4.9, PDI turbidity -5.2, SIRT5 inh -0.9 and ERp5 inh 3.2.
`C[C@@H]1CN([C@H](C)CO)C(=O)c2cc(NS(=O)(=O)c3ccc(F)cc3)ccc2O[C@@H](C)CCCCO[C@H]1CN(C)S(=O)(=O)c1cccs1` gave DENV2 CPE rescue inconclusive, SIRT5 inh 2.0 and ERp5 inh 0.6.
Screening C[C@H]1CN([C@@H](C)CO)C(=O)c2cccc(NS(=O)(=O)c3cn(C)cn3)c2O[C@@H]1CN(C)CC1CC1 returned DENV2 CPE rescue 2.6, SIRT5 inh -3.0 and ERp5 inh -5.7.

Compound activity (PubChem BioAssay)
